# Assay results published in the OligoGym collection.
# Experiments:
# Test in all cases: pooled miR-30 sensor sort-seq; sequence = guide strand
# Conditions in all cases: shRNA
# CDH2 = target: CDH2
# CDK9 = target: CDK9
# CDKL2 = target: CDKL2
# Note: reference of the scale not given here.
sequence,measurement,setting,value
TTTATCTTTAAATTAAGCTGAG,sensor-assay potency score (higher = more potent),CDH2,-0.626
TATTTGGAAACTTCATCACAAA,sensor-assay potency score (higher = more potent),CDK9,-1.19
TTGTCGATGAGGTCCAGTGCGT,sensor-assay potency score (higher = more potent),CDK9,-0.728
TTTGTTTCAAAGTCGATTGGTT,sensor-assay potency score (higher = more potent),CDH2,0.586
TACTTTTAACTGTAGTTCTTGG,sensor-assay potency score (higher = more potent),CDKL2,-0.4
TACCAGAGTGTCACCACACGGT,sensor-assay potency score (higher = more potent),CDK9,0.18
TACTCGAACATGGACGTCAGGT,sensor-assay potency score (higher = more potent),CDK9,-0.285
TTTTTATCTCTATCAGACCTGA,sensor-assay potency score (higher = more potent),CDH2,-0.29
TTGATCTCCCGCAAGGCTGTAA,sensor-assay potency score (higher = more potent),CDK9,-0.379
TATATACTACCCTTGCAGCGGT,sensor-assay potency score (higher = more potent),CDK9,-0.627
TCTCGTATTTGGAAACTTCATC,sensor-assay potency score (higher = more potent),CDK9,-1.02
AACTTGACCAAAACATTGCTCA,sensor-assay potency score (higher = more potent),CDK9,-0.141
TAGTAACTTGATTTCTCGCATT,sensor-assay potency score (higher = more potent),CDKL2,-0.927
ATCTCTGCCATGATGCACCCAG,sensor-assay potency score (higher = more potent),CDK9,-0.791
TTCTTCAGAGCCACCTTCTGGC,sensor-assay potency score (higher = more potent),CDK9,0.0361
TTGACCACATTCTCGTGTTTTA,sensor-assay potency score (higher = more potent),CDK9,-0.499
TTGAACACCTCCCCGAAGGTGC,sensor-assay potency score (higher = more potent),CDK9,-0.836
TTTTAGAAGCTGAAGGATCTTG,sensor-assay potency score (higher = more potent),CDK9,-0.461
TTTCAGGCAACCTTACTCCAGC,sensor-assay potency score (higher = more potent),CDKL2,-0.594
TAGAAGCTGAAGGATCTTGATC,sensor-assay potency score (higher = more potent),CDK9,-0.488
ATTCTCGTGTTTTAGAAGCTGA,sensor-assay potency score (higher = more potent),CDK9,0.181
TTCAACTTCTGCTGACTCCTTC,sensor-assay potency score (higher = more potent),CDH2,0.711
AAGTACTCGAACATGGACGTCA,sensor-assay potency score (higher = more potent),CDK9,0.37
TTTGTCATCGTCACTTTCTAAG,sensor-assay potency score (higher = more potent),CDKL2,-0.977
TTTCTCTTAATAGTCACTGGAG,sensor-assay potency score (higher = more potent),CDH2,-0.274
TTGTACTTGTCCAAAAACCAAG,sensor-assay potency score (higher = more potent),CDH2,-1.35
TTTTCCATCAGCACCTTCTTCA,sensor-assay potency score (higher = more potent),CDK9,-0.28
TTGCTGCATATATCGATCTGGG,sensor-assay potency score (higher = more potent),CDH2,-0.846
TTAGCAGCCTTCATGTCCCTAT,sensor-assay potency score (higher = more potent),CDK9,-0.0117
TCAAGTTGACCACATTCTCGTG,sensor-assay potency score (higher = more potent),CDK9,-0.846
TTTCTGTGGATGTAGTAGAGGC,sensor-assay potency score (higher = more potent),CDK9,-0.227
TTTAGTAACTTGATTTCTCGCA,sensor-assay potency score (higher = more potent),CDKL2,0.263
AAAACATTGCTCAACAGCCCAG,sensor-assay potency score (higher = more potent),CDK9,-1.38
TCGAACACCAGGTATATACTAC,sensor-assay potency score (higher = more potent),CDK9,-0.813
TAGATAAAGAAACATTTCTGGC,sensor-assay potency score (higher = more potent),CDKL2,-0.719
TATACTACCCTTGCAGCGGTTA,sensor-assay potency score (higher = more potent),CDK9,-0.622
